In the supplement of paper PMC11417369:
Over roughly 25,000 sequences, “ln(normalized median fluorescence intensity)” has its median near 9.7; the highest 2% begin near 11. Shown is part of a subset that was picked to be rich in the highest values.

Test system: PfAP2-HC AP2 domain (GST-tagged)
Experiment: gcPBM binding intensity (ln(normalized median fluorescence intensity)); higher = stronger DNA binding
Method in brief: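 Alexa488 anti-GST antibody, scanned at 488 nm, detected GST-tagged P. falciparum DNA-binding domains that had been expressed in E. coli and incubated for 1 h on an Agilent 4 × 180k array. The array carried primer-extended double-stranded 36-bp intergenic genomic probes and negative controls. Binding intensity is the highest Masliner-normalised natural-log median intensity across replicate spots of either orientation of each probe.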

Sequence | gcPBM binding intensity (ln)
GTTAATTGAAGATTCACACATAAATATATATATAAT [CACACA_site5482] | 9.61
AAAAAACTTCACATATGTACTTAAAAAAAATTAAAA [XGTACX_site2368] | 9.43
AAAAAAAAAAAATTCACACACATATAAAAAATTAAG [CACACA_site728] | 10
AATAAGCTCACGTGTCGTACATTTTTTAAAACAACC [XGTACX_site4707] | 9.78
CATATAAATAGACACACACACACATATAAATAAATA [CACACA_site7156] | 11.1
AAAAAAAACAAACACACACACAAATATTTATATATT [CACACA_site436] | 10.5
AAAATTTAATATAATGCACACATAAAAAAAAATTCA [CACACA_site8640] | 9.77
ATTAGTGACATTATTACACACAAAAGAAAACAGAAA [CACACA_site3984] | 9.99
TTACGAATAAAACAGTGTACATTGAATTTCTATGAG [XGTACX_site4771] | 9.51
TTAAATAAAATAAAAACATGCACACTTTATTTTTTT [TGCATGCA_site719] | 9.74
TAAAACATAAGAGACACACACACATATATATATATA [CACACA_site3643] | 10.9
TATATAATTATAAGAACACACATATATATATATATA [CACACA_site2472] | 9.49
ATATAGAAAATGCATACACACTTTATATATATATTT [CACACA_site4658] | 9.9
AAAAAAAAAAAAAAAACACACACATATATATAATAT [CACACA_site9038] | 10.3
TAAAATAAAACAAACACACACACACCCCCACAAAAA [CACACA_site3850] | 10.8
AAATGTAAATTTATCCGTACATATATATATTTATAT [XGTACX_site7024] | 9.73
AAAAAGAAAAAACTTACACACATATATACAGACATG [CACACA_site550] | 10
AATAACCACGGACACACACACATATATATATATATA [CACACA_site5873] | 10.9
AATATTTATAAAGACACACAAACAAAAAGGATAAAA [CACACA_site2985] | 10.3
TGGGAGCACAGACACACACACACACCGATATATATA [CACACA_site8001] | 11.3
AATTTCAAATTGTATGTGCACATGTAGAAGTACTTT | 9.85
GAAAAGTATAAAAAACGTACAAGTTTTATTTTCACA [XGTACX_site4604] | 9.58
AATAAATATAAATACACACCCATATAAATATAAATA [CACACA_site7264] | 10.1

Sequence | gcPBM binding intensity (ln)
AAACTTGACGAACACACACACACATATATAAAAAAA [CACACA_site6494] | 11.5
TATTAATTAAACCATACACACATAATTTTTTTATAA [CACACA_site843] | 9.85
ATTATAGACACGCGCACACACAACAAAAAAAAAAAA [CACACA_site9180] | 11.3
ATATATAACGTGCACACACACATTTACGTATGAATA [CACACA_site6948] | 10
CATACACCCAGACACACACACATATATATATATATA [CACACA_site634] | 10.4
ATAATATTATGAACCTGTACATAATTTTTCTTTTCT [XGTACX_site3377] | 9.62
CAAAAAAAATAAAACACACACACAAAAAAATAAAAA [CACACA_site466] | 10.7
CACATACATATATACACACACAAAATAATAAAATAA [CACACA_site2308] | 10.4
AAGAAAAAAAAAATTACACACTGCGCAGATACACAA [CACACA_site1289] | 9.86
AGTATATAAAATACTGTATCGATGGGGGAGGGCGCA [CACACA_negctrl_site1612] | 9.91
TCATTTTACAGATGTGCATGTGAATCAATCTATTTA [TGCATGCA_site787] | 9.56
TACAATCTAAAATACACACACACAAACATATATTTA [CACACA_site3702] | 10.7
GCCGCACCCAGATACGCACACAAGAAAAAAATATTC [CACACA_site3456] | 9.8
ATATATGGGTAGTATACACACTGTATATTTAGGAAT [CACACA_site7357] | 9.91
ATCAACATTATGTTTAGTACTTAGTGAATTGTTAAT [XGTACX_site4913] | 9.65
ATTTATTTATGTATTTGTACGTATATATTTATGCAT [XGTACX_site5218] | 9.83
AAAAAAAAAAAAAACACACACACACCCATACCCATA [CACACA_site5577] | 10.5
GAGTTTTAATGTAATAGTACTTTAATTATTATATAT [XGTACX_site4527] | 9.7
TACCCACTAAAATACACACACACACCCACATATATA [CACACA_site6141] | 10.4
TACATGAATATATAAAGAAAAAAAAAAAAACACACA [XGTACX_negctrl_site350] | 9.79
ATTAAATCCGCACGCACACACACATATTAATAAAAA [CACACA_site3992] | 11.1
TAAAATTATGTAATAACACACATATACAATACATAT [CACACA_site1236] | 9.94
AAAACACGCGGACACACACACACACCCACCCATATA [CACACA_site8688] | 11.6

Sequence | gcPBM binding intensity (ln)
TATATATTAAAAATAGTGCAAAATAATATATATATA [GTGCAC_site9716] | 9.82
TATAAGCAAAAACACACACACATATATATATATATA [CACACA_site3804] | 10.2
ATATAGATCAGACACACACACATGTTTTAAAACTAT [CACACA_site6186] | 10.9
AGCACACGCAGACACACACACACACGCACACGCACA [CACACA_site6306] | 11.6
ATATTTTTTTCATAGACACACACAATATATCTGTTT [CACACA_site8993] | 10.1
TACTTACCAAAATACACACACACACCCAATATATAA [CACACA_site1871] | 10.5
AATAAAAAGAAACACACACACACACCCATATATATA [CACACA_site3589] | 11.5
TATTTGTAAAAATTGTGTACTTAGAAAATTCCAAAA [XGTACX_site6007] | 9.22
AAAATATAATATAATGCACACATAAAAAAAAAAAAA [CACACA_site7989] | 9.84
ACTCATAAAAATAGATGTACTTTAATAATTTGATTT [XGTACX_site8763] | 9.48
ATATAAAGAAATTAATTTTTCAACAATAAAAATATA [CACACA_negctrl_site1262] | 9.35
CATACATACAAACACACACACATATAAATACATACA [CACACA_site4625] | 11.2
TTCAAAAATATATAATGTACACAAATATAAAAGAAT [XGTACX_site1944] | 9.81
AAAAAGGAGAAACACACACACACACCCATATATATA [CACACA_site905] | 10.7
AAGTAAAAAAATAGCACACACACAAAAACACAGACA [CACACA_site4839] | 10.7
TAAGAAATAAATAGTACACACATAGACACCCACCCA [CACACA_site8429] | 11.3
TAAAATATAAGACACACACACATATATTTATATATC [CACACA_site6248] | 10.5
TCTCATAGTAAACACACACACACACCCACATATATA [CACACA_site5034] | 10.6
TTATTTATCAAAAAATGTACAAAAATATATAAACAA [XGTACX_site940] | 9.6
ACCTATTTCAAACACACACACACACTAACAAACATA [CACACA_site8233] | 10.8
ATAATAAAAAAAAATGCACACATATATATATATATA [CACACA_site8766] | 9.8
TAATAATAAAAATAAACACACATATATCTGTATTTA [CACACA_site5572] | 9.74
CACAAAAATAAACACACACACATATATATATATATA [CACACA_site4704] | 10.4

Sequence | gcPBM binding intensity (ln)
AATATTCGTAATTGATGTACTTGTAATTCATACATT [XGTACX_site8314] | 9.67
CACGCGAACATACATACACACACATATATATATATG [CACACA_site7951] | 10.1
GGAAGGATATAACATACACACACACCCATATATATA [CACACA_site9376] | 10.3
AAAAAAAGAAAAAAAACACACACAAATATAAATAAA [CACACA_site8309] | 10.9
AGAAAATACACGCATACACACACACCCACCCACATA [CACACA_site8115] | 11.3
ATTATTTAAATTTAACGTACGGAATAAGACATAGAT [XGTACX_site8622] | 9.79
AAAAATAAAGAAACAGGTACGCATATATTAAGATAT [XGTACX_site8097] | 9.98
GTTATAGAAGCATTCACACACACACCCACATACACA [CACACA_site1465] | 11.2
TTTTTTTTGTGTTCAAGTACAAAATTTTAAAGGTCA [XGTACX_site4011] | 9.26
CATAAATACAAATATACACACATATTTATATTTATA [CACACA_site7277] | 9.78
GAATAATATGGACATACACACATATACATACAGATA [CACACA_site5200] | 10.5
AAAAAATACATCAAAAGAAACATATATATATATATA [GTGCAC_negctrl_site719] | 9.59
TTTTAATATTTTAAGAGTACAGAAATATATAATATG [XGTACX_site4955] | 9.33
CATATATATAAATACACACACACACCCCTTATAATT [CACACA_site4064] | 10.6
TTCATTTTCATATATTGTACAAAATTTTATAAGGTT [XGTACX_site4522] | 9.58
TTACTCAAACAAACAAAAAAAAAAAAAAAAAAAAAA [TGCATGCA_negctrl_site457] | 8.89
AAAAATCAATTAGAAGAACACACGTAAATTTTTTTT [CACACA_site2396] | 9.76
TATAATATTAATGACTGTACTCATACGTATATTTAT [XGTACX_site5493] | 9.76
TTAAAAAAAAGACACACACACATACACATATTTATA [CACACA_site7535] | 11.2
AACGTCTTTTTTTTTTTTTTTCTTTTTTTTTTTATT [CACACA_negctrl_site303] | 9.86
AACACATACAAACACACACACAAAAAAAAAAAAAAA [CACACA_site393] | 10.4
